Sampled rows, rich in hits. Any-hit rate of the full collection: about 1.2%.
BH1578 lux ind: inducers of Vibrio cholerae quorum light production without autoinducers | activation, % at 18.7 µM | AID 588436 | actives 0.16% (n = 350,000) | V. cholerae BH1578 lux reporter, luminescence, 6 h; in the data active means activation mostly above about 9.7%, no sharp cut-off
Yp Topo-I inh: inhibitors of Yersinia pestis topoisomerase I; Y. pestis Topo-I cleavage product accumulation, plate reader; activity, % at 10 µM; actives 0.064% (n = 360,000); in the data active means activity above about 50%, passing the limit was not always enough
PfHsp40 rescue: restores yeast growth despite PfHsp40 toxicity. actives 0.68% (n = 340,000). S. cerevisiae expressing PfHsp40, growth rescue, ATP luminescence. growth rescue, % at 12.5 µM; in the data active means growth rescue above about 28%, passing the limit was not always enough;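 further: yeast W303a lacking pdr1 and pdr3 grown in galactose medium; growth measured after three days at 30 °C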
VHR inh abs: DUSP3 (human) phosphatase inhibition; recombinant VHR phosphatase, pNPP absorbance; inhibition, % at 13.3 µM; actives 0.52% (n = 290,000); AID 1654; in the data active means inhibition above about 50%
Target sequence (P51452 whole entry, looked up): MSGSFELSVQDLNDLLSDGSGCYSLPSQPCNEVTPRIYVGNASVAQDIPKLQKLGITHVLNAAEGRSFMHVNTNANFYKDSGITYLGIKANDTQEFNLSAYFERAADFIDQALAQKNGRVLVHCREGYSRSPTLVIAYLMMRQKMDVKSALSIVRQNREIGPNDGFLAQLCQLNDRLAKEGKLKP
BioA inh: inhibitors of Mycobacterium tuberculosis BioA enzyme | AID 602481 | inhibition, % at 9.99 µM | actives 0.096% (n = 360,000) | purified M. tuberculosis BioA enzyme, plate reader; in the data active means inhibition above about 40%
TcdB GH inh: TcdB glycohydrolase inhibition; P18177; TcdB glycohydrolase enzymatic assay, plate reader; actives 0.24% (n = 350,000); inhibition, % at 9.99 µM; in the data active means inhibition above about 10%
* = called active by the depositor; i = inactive; . = no result shown.

SMILES	BH1578 lux ind	Yp Topo-I inh	PfHsp40 rescue	VHR inh abs	BioA inh	TcdB GH inh
Cc1ccc(OCC(=O)Nc2nc(-c3ccccn3)cs2)c(C)c1	-6	12	54*	.	-1	6
COc1ccc(OC)c(S(=O)(=O)N(C)CC(=O)N2CCc3ccccc3C2)c1	-5	2	0	5	6	.
CCc1ccc(C(C(=O)NC2CCCCC2)N(C(=O)c2ccccn2)c2cccnc2)cc1 (stereo not drawn)	.	.	.	39	.	.
c1ccc2c(c1)Cc1cc3ccccc3nc1-2	0	-13	3	34	0	2
C=CCn1c(SCC(=O)N2CCOCC2)nc2sc(C)c(C)c2c1=O	0	7	1	51*	0	1
C=C(C)CNC(=S)NNC(=O)c1ccc(Br)cc1	i	0	3	51*	-1	0
C=CCn1c(=O)c(C(=O)NCCc2ccccc2)c(O)c2ccccc21	-2	5	94*	27	-1	.
O=C1C(=Cc2ccc(Cl)cc2)CCc2ccccc21	.	.	.	.	.	0
O=[N+]([O-])c1cccc(-c2cc(-c3cc(Br)ccc3O)[nH]n2)c1	0	-29	285*	2	-1	1
CCCCN(C)S(=O)(=O)c1ccc(C(=O)N=c2sc3cc(NC(C)=O)ccc3n2C)cc1	0	-6	-1	-8	9	.
CN1CCN(CC(=O)Nc2cc(N(C)C)nc3ccccc23)CC1	i	-14	-1	21	.	13*
Nc1ccc(S(=O)(=O)NC2=NCCCCC2)cc1N	-1	6	1	0	-2	2
COc1ccc(-c2onc(C)c2C)cc1S(=O)(=O)NCCc1ccco1	0	4	-1	4	3	1
O=C(CNC(=O)c1cccnc1)N=Nc1c(O)[nH]c2c(Br)cc(Br)cc12	-2	-9	-2	1	-2	-1
O=C(OCc1cccc(F)c1)c1ccc2c(c1)-c1ccccc1C2=O	0	-7	0	25	-1	.
COc1cc(/C=C/c2nc(-c3ccccc3O)n[nH]2)cc(OC)c1OC	i	-5	42*	12	.	.
COc1ccc(C2=NS(=O)(=O)N(C)C(C(=O)Nc3ccc(C)cc3)=C2)cc1	0	-9	0	-6	-1	1
CNc1nc(SCc2ccc(C)cc2)nc2c1CCCC2	4	5	199*	10	2	.
COc1ccc(-c2ccc3c(c2)[C@H]2[C@H](CCN2C(=O)C2CC2)[C@@H](CO)N3C)cc1	.	.	.	.	1	15*
COc1cc(Cn2nnc3ccccc32)ccc1O	0	-17	1	-2	1	18*
Cc1ccc(OCCC(=O)Nc2ccc3c(c2)OCO3)cc1	-1	-4	0	.	-1	3
O=C(O)c1ccccc1C(=O)Nc1ccc(-n2nccc2C(F)(F)F)cc1	i	-2	0	2	.	1
O=C(Nc1c[nH]c(=O)[nH]c1=O)c1cccc([N+](=O)[O-])c1	0	12	0	56*	0	1
O=C(Nc1ccc(Cl)cc1C(=O)Nc1ccc(Br)cn1)c1ccco1	i	3	270*	21	-1	.
O=C(NCc1ccccc1)[C@@H]1CCCN1C(=O)[C@@H]1CCCN1C(=O)c1cccs1	.	.	.	.	.	12*
SMILES	BH1578 lux ind	Yp Topo-I inh	PfHsp40 rescue	VHR inh abs	BioA inh	TcdB GH inh
COc1ccc(-c2coc3c(CN4CCOCC4)c(O)ccc3c2=O)cc1	13*	-13	5	7	0	0
Cc1cc2c(cn1)C(CCC#N)(CCC#N)c1ccccc1-2	-1	1	54*	-5	0	2
COc1ccccc1-c1cnc2c(c1)C(=O)N([C@H](C)CO)C[C@@H](C)[C@@H](CN(C)C(=O)CN(C)C)O2	.	.	.	.	4	-1
O=C(CNC(=O)C1COc2ccccc2O1)N/N=C\c1ccccc1Cl (stereo not drawn)	i	8	-1	56*	5	0
O=C(O)C(=O)/C(=C\c1ccc(Cl)cc1)c1ccc2ccccc2n1	1	1	-1	-4	0	1
O=S(c1ccccc1O)S(=O)c1ccccc1O (stereo not drawn)	.	-19	144*	.	.	-1
COc1ccccc1/C=C1\SC(=S)N(CCC(=O)NCCCN2CCOCC2)C1=O	0	-2	-1	17	.	0
Cc1cc(Br)c(NC(=O)CCl)c(Br)c1	4	3	-1	0	.	3
O=C(N/N=C/c1c(O)n(-c2ccc(Cl)cn2)c(=O)c2ccccc12)c1ccncc1	i	-1	29*	7	-2	.
CCOC(=O)C1CCCN(C(=O)c2cc(-c3ccccc3)cs2)CC1 (stereo not drawn)	i	40	.	.	3	1
O=C(C[C@@H]1CC[C@@H]2[C@H](COC[C@@H](O)CN2C(=O)c2ccccn2)O1)NC1CCC1	.	.	.	.	0	27*
O=C(COc1ccc(Cl)cc1)NCc1nnc(SCC(=O)NCc2ccc3c(c2)OCO3)o1	1	28	3	14	0	.
C=CCNC(=S)NNC(=O)c1ccc(Br)cc1	0	3	0	23	.	.
CCOc1ccc(/C=C/C(=O)Oc2ccccc2)cc1	i	2	0	52*	0	-1
O=C(c1ccc([N+](=O)[O-])o1)N1CCc2ccccc2C1	2	4	53*	17	.	0
COc1ccc2c3c(n(C)c2c1)[C@H](CO)N(Cc1ccccc1F)CC31CCN(C(=O)C2CCCC2)CC1	.	.	.	.	.	-1
CO[C@H]1CN(C)C(=O)c2cc(NC(=O)CC(F)(F)F)ccc2OC[C@@H](C)N(C(=O)c2ccccc2F)C[C@@H]1C	.	.	.	.	.	0
Cc1ccc(CN2CC(C(=O)N(Cc3nnc(-c4ccccc4Cl)o3)C3CC3)CC2=O)cc1 (stereo not drawn)	i	30	561*	.	3	0
CCCC(=O)N1CCN(Cc2ccc3c(c2)OCO3)CC1	0	1	-1	10	1	.
Cc1cccc(N2CCN(C(=O)c3ccc(Cl)c(S(=O)(=O)N4CCc5ccccc5C4)c3)CC2)c1C	0	20	0	59*	.	.
Fc1cccc(NC(=S)NNc2ccccc2)c1	-2	-1	-1	24	2	-1
Cc1cc(C(=O)Nc2cccc3c2O[C@H](CN(C)C(=O)NC(C)C)[C@H](C)CN([C@H](C)CO)C3=O)n(C)n1	.	.	.	.	0	-1
Cn1c(O)c(N=NC(=O)CNC(=O)c2ccccc2)c2ccccc21	-1	2	-1	53*	-2	1
C[C@@H]1CN([C@H](C)CO)C(=O)c2cccc(NC(=O)c3nc4ccccc4s3)c2O[C@@H]1CN(C)Cc1ccc(C(F)(F)F)cc1	.	.	.	.	-3	-2
O=C(COC(=O)c1ccco1)c1ccc(S(=O)(=O)N2CCCCC2)cc1	i	2	1	5	0	-2
Cc1cc(C)cc(N=Cc2c(O)c3ccccc3oc2=O)c1	-2	-5	1	12	.	0
